# Laboratory results taken from PubChem BioAssay (EPA / NIEHS).
# Activity calls are given as the source filed them. How the source made its calls: active means hit-call score of the fitted dose curve at least 0.9, where 1 is the maximum; inactive means score below 0.9.
# Read-out: Cytochrome P450 (CYP1A2), CYP1A2 (gene 1544)
# Test: LTEA_HepaRG_CYP1A2: Life Technologies and Expression Analysis (LTEA) Assay for Cytochrome P450 (CYP1A2) using HepaRG (AID 2283479);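 on AC50: TaqMan qRT-PCR transcript level normalized to ACTB GAPDH and POLR2A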
# Details: mRNA level, 48 h; actives raise or lower the signal
# Method: LTEA_HepaRG is a cell based, multiplexed-readout assay that uses HepaRG, a human liver cell line, with measurements taken at 48 hours after chemical dosing on a 96-well plate.LTEA_HepaRG_CYP1A2 is one of 102 assay component(s) measured in the LTEA HepaRG cell culture assay. It is a marker of NR mediated metabolism.Data from the assay component LTEA_HepaRG_CYP1A2 was analyzed into 1 endpoint. This assay endpoint, LTEA_HepaRG_CYP1A2, was analyzed with bidirectional fitting relative to DMSO as the negative control and baseline of activity. Using a type of inducible reporter, measures of mRNA induction for gain or loss-of-signal activity can be used to understand regulation of transcription factor activity. To generalize the intended target to other relatable targets, this assay endpoint is annotated to the cyp intended target family, where the subfamily is xenobiotic metabolism.
# A total of 1060 chemcials from the ToxCast library were tested in eight-point concentration-response experiments. Cell culture and cytotoxicity assays were conducted at Thermo Fisher Scientific's Custom Services facility (Madison, WI). A single lot of human HepaRG cells (Thermo Fisher Scientific, Frederick, MD) was used for the cell culture experiments. 96-well format collagen type I coated plates of human HepaRG cells were prepared using established methods. Briefly, cryopreserved HepaRG cells were thawed, plated at a density of approximately 100,000 cells/well in HepaRG Thaw, Plate, and General Purpose media (HPRG770, Thermo Fisher Scientific), and incubated for 48 hours. 0.5% DMSO was selected as vehicle control to balance the requisite need of DMSO in HepaRG cultures to maintain differentiation (for example, baseline metabolism, proportions of hepatocytes vs. cholangiocytes), while enabling further hepatic receptor pathway activation (for example, PXR and CAR) in response to chemical exposure. 48 hours after plating, the culture medium was replaced with HepaRG Serum-Free Incudtion Media. Cells were exposed to each test chemical in duplicate and maintained in CO2 incubators for another 48 hours. Chemical plates were thawed to room temperature and 200x concentrations of treatment groups were prepared. 8-point conentration-reponse curves were made with the highest exposure at 100 uM, followed by half-log dilutions, all in 0.5% DMSO. Each test plate contained variouse controls, induction positive controls (1mM phenobarbital), cytotoxicity positive controls ([…] aflatoxin B1), vehicle controls (0.5% DMSO), and total lysis controls (0.5% DMSO). Cell morphology images were taken using an Essen IncuCyte FLR automated microscope, with six 96-well plates imaged in about 24 minutes. Images were captured and exported and JPEG files. Spent culture media was transfered to black-well plates for the LDH assay, and remaining media was sorted at -80 C for later use. Cells were treated with RLT buffer and frozen until shipped for gene expression analysis. Total RNA was isolated from the cell suspension in 75 uL of Buffer RLT (Qiagen, Germantown, MD 20874) by Quintiles/Expression Analysis (Durham, NC) using a custom isolation procedure. Total RNA from each plate well was transferred to a preamplification plate. Fluidigm's 96.96 Dynamic ArrayTM (Fluidigm, Amsterdam, the Netherlands) technology was used for gene expression analyses by quantitative reverse transcription polymerase chain reaction (qRT-PCR, performed by Quintiles/Expression Analysis, Durham, NC)89. Standard TaqManTM Assays (Applied Biosystems/ThermoFisher Scientific, Foster City, CA) were used to assess the expression of 93 genes selected based on their selectivity and sensitivity to important hepatic receptors known to be modulated by environmental chemicals; importance in human hepatocyte functionality; and hepatotoxicity. […]
SMILES,outcome,AC50
OCC(CO)(CO)CO,inactive,–
O=C(O)c1ccc2c(c1)nc(C(=O)NC1CCN(C3CC3)CC1)n2Cc1cc(-c2ccc(Cl)s2)on1,inactive,–
CCCCCCCCCC,–,50 µM (active)
NNC(=O)c1ccncc1,inactive,–
COc1cc(C(C)C)c2c(c1)S(=O)(=O)N(COc1cc(=O)n3cccc(OCCN4CCCCC4)c3n1)C2=O,–,20.2 µM (active)
CCCCCCCCCCCCCCO,–,50 µM (active)
CCCCCCCCCCCCCCCCOS(=O)(=O)O,inactive,–
c1ccc2cc3ccccc3cc2c1,–,18.7 µM (active)
C=CN1CCCC1=O,inactive,–
Cn1c(=O)c2[nH]cnc2n(C)c1=O,inactive,–
CC(C)CC(C)O (stereo not given),–,50 µM (active)
CCc1ccc(O)c(C(C)(C)C)c1,inactive,–
OC(Cn1cncn1)(Cn1cncn1)c1ccc(F)cc1F,inactive,–
CC(C)CCCCCCOC(=O)C1CCCCC1C(=O)OCCCCCCC(C)C (stereo not given),–,50 µM (active)
CCCCC(CC)C(=O)OCCOCCOCCOC(=O)C(CC)CCCC (stereo not given),inactive,–
O=S(=O)(O)c1ccc(N=Nc2c(O)ccc3cc(S(=O)(=O)O)ccc23)cc1,–,50 µM (active)
CCCCN1C(=O)[C@@H]([C@H](O)C2CCCCC2)NC(=O)C12CCN(Cc1ccc(Oc3ccc(C(=O)O)cc3)cc1)CC2,–,2.06 µM (active)
NC(=O)NN=Cc1ccc([N+](=O)[O-])o1,–,0.377 µM (active)
OC(CCl)CCl,inactive,–
C=CCc1cc(S(=O)(=O)c2ccc(O)c(CC=C)c2)ccc1O,–,8.77 µM (active)

SMILES,outcome,AC50
CCCCCCOC(=O)CC(CC(=O)OCCCCCC)(OC(=O)CCC)C(=O)OCCCCCC,inactive,–
OC[C@H]1O[C@@](CO)(O[C@H]2O[C@H](CO)[C@@H](O)[C@H](O)[C@H]2O)[C@@H](O)[C@@H]1O,inactive,–
O=c1[nH]cnc2c1ncn2[C@H]1CC[C@@H](CO)O1,inactive,–
CCCc1ccccc1,inactive,–
CC[C@H](C)C(=O)O[C@H]1C[C@H](O)C=C2C=C[C@H](C)[C@H](CC[C@@H](O)C[C@@H](O)CC(=O)O)[C@H]21,–,3.09 µM (active)
NC(=O)N(O)[C@@H]1COc2cc(OCc3ccccc3)ccc21,–,50 µM (active)
OCc1ccccc1,inactive,–
O=C1CN(N=Cc2ccc([N+](=O)[O-])o2)C(=O)N1,inactive,–
O=S1(=O)CCCO1,inactive,–
CNC(C)=O,inactive,–
CCN(CC)C(=S)SSC(=S)N(CC)CC,–,75.2 µM (active)
CCOc1ccc2[nH]cc(C(=O)NCc3ccccc3)c(=O)c2n1,–,32 µM (active)
CCCOc1ccc(S(=O)(=O)N2CCN(CC)CC2)cc1-c1nc2c(CC)n(Cc3ccccn3)nc2c(=O)[nH]1,–,79.4 µM (active)
Cc1nc(-c2ccccn2)ncc1C(=O)Nn1cc(C)c2cc(F)ccc21,inactive,–
CCCCOC(=O)c1ccccc1,inactive,–
CCCC(CCC)C(=O)O,inactive,–
NC(=O)N1c2ccccc2C=Cc2ccccc21,inactive,–
OC[C@H]1O[C@@H]2O[C@H]3[C@H](O)[C@@H](O)[C@@H](O[C@H]4[C@H](O)[C@@H](O)[C@@H](O[C@H]5[C@H](O)[C@@H](O)[C@@H](O[C@H]6[C@H](O)[C@@H](O)[C@@H](O[C@H]7[C@H](O)[C@@H](O)[C@@H](O[C@H]1[C@H](O)[C@H]2O)O[C@@H]7CO)O[C@@H]6CO)O[C@@H]5CO)O[C@@H]4CO)O[C@@H]3CO,inactive,–
c1ccc(C(O[C@@H]2CCCN(CCc3ccc4c(c3)OCO4)C2)c2ccccc2)cc1,–,12.2 µM (active)
O=C(O)c1cccc(C[C@@H]2COc3ccc(OCc4nc5cc(F)ccc5s4)cc3[C@@H]2O)c1,inactive,–
